Measured values published in PubChem BioAssay (NCATS).
Inconclusive results are not listed. Where a call stands in place of a potency, no number is given. Active and inactive are the calls of the source. Calls follow the shape of the dose curve; as a rule, active = well fitted curve in the direction sought with a large enough effect; inconclusive = small, poorly fitted or top-dose-only effect, or another doubt; inactive = no such curve, though single readings can be large; an effect the other way counts as inactive or inconclusive.

tested on: not listed separately; assay: Confirmation and Secondary Assay for Modulators of Hemoglobin Beta Chain Splicing at IVS2 654 locus (AID 910); conditions: HeLa EGFP-654 splicing reporter, GFP fluorescence, 48 h; series mostly up to 46.1 µM;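 also: per-well total GFP intensity by laser scanning cytometry after 2-day treatment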
In short: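 HeLa cells stably carrying EGFP interrupted by mutant beta-globin IVS2-654 intron (CMV-driven) were treated with compound for 2 days at 37C; corrected splicing was scored as total peak GFP intensity per well (488 nm excitation, 500-520 nm emission).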

With `CC(C)=CCCC1(C)C=Cc2c(O)c3c(c(CC=C(C)C)c2O1)OC12C(=CC4CC1C(C)(C)OC2(C/C=C(/C)C(=O)O)C4=O)C3=O` (stereo unspecified) as the compound, how does the Potency read?
The Potency was “inactive”.

For `CCCCOC(=O)c1ccccc1C(=O)OCCCC`, which Potency is on record?
Its Potency is “inactive”.

Which Potency does the source give for `CCCCCC1C(=O)O[C@H](C)[C@@H](NC(=O)c2cccc(NC=O)c2O)C(=O)OC(C)C1OC(=O)CC(C)C` (stereo partly specified) here?
Its Potency is “inactive”.

tested on: not listed separately; assay: Confirmation and Secondary Assay for Modulators of Hemoglobin Beta Chain Splicing at IVS2 705 locus (AID 930); conditions: HeLa EGFP-705 splicing reporter, GFP fluorescence, 48 h; series mostly up to 46.1 µM;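 also: HeLa cells stably expressing the EGFP-705 splicing reporter; GFP fluorescence per well restored by corrected splicing of the IVS2-705 intron in EGFP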
In short: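 Assay measures total GFP intensity per well in HeLa EGFP-705 cells after 2 days with compound; mis-splicing normally truncates EGFP, so fluorescence indicates corrected splicing.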

Which Potency does the source give for `CC(C)=CCCC1(C)C=Cc2c(O)c3c(c(CC=C(C)C)c2O1)OC12C(=CC4CC1C(C)(C)OC2(C/C=C(/C)C(=O)O)C4=O)C3=O` (stereo unspecified) here?
The Potency was “inactive”.

With `CCCCOC(=O)c1ccccc1C(=O)OCCCC` as the compound, how does the Potency read?
The Potency was “inactive”.

Which Potency does the source give for `CCCCCC1C(=O)O[C@H](C)[C@@H](NC(=O)c2cccc(NC=O)c2O)C(=O)OC(C)C1OC(=O)CC(C)C` (stereo partly specified) here?
The Potency was “inactive”.

target: Tumor susceptibility gene 101 protein (Homo sapiens) (UniProt Q99816); assay: qHTS Assay for Iinhibitors of HIV-1 Budding by Blocking the Interaction of PTAP/TSG101: Hit Validation (AID 651600); conditions: PTAP peptide/TSG101 UEV interaction, biochemical assay; series mostly up to 57.5 µM; also: nearly all actives have a fitted effect of over 70% in size; also: potency is read from the fitted curve at half-maximal effect
In short: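 Compounds are added to the Tsg101 binding domain (10 uM final) in pH 7.5 HEPES buffer. FITC-PTAP peptide follows at 50 nM final. After 20 min at r.t., polarized FITC emission is measured.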

Sequence of Tumor susceptibility gene 101 protein (Homo sapiens) (Q99816 whole entry, looked up, the tested form may be a part): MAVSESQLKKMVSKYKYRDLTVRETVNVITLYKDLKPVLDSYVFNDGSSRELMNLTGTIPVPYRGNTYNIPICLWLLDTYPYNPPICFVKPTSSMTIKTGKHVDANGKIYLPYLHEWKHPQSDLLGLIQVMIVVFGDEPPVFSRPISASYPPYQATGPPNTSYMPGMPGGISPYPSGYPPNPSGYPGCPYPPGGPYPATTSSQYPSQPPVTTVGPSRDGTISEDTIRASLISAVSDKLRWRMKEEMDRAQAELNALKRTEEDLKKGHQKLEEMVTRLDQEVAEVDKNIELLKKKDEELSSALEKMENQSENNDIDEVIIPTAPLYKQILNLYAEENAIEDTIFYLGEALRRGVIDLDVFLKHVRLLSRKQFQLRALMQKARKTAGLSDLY

Which Potency does the source give for `Nc1ccc2nonc2c1[N+](=O)[O-]` here?
The Potency was 14.6 µM (active).

Which Potency does the source give for `CN1/C(=C\C=C2C(=O)NC(=S)NC2=O)C(C)(C)c2ccccc21` here?
The Potency was “inactive”.

Which Potency does the source give for `Nc1ccc2ccc3cccc[n+]3c2c1` here?
Its Potency is 4.11 µM (active).

target: Rap guanine nucleotide exchange factor 3 (Homo sapiens) (UniProt O95398); assay: Confirmatory qHTS for antagonist of cAMP-regulated guanine nucleotide exchange factor 3 (EPAC1) (AID 1645880); conditions: EPAC1 Rap1B-BODIPY-GDP exchange, fluorescence; series mostly up to 115 µM; also: nearly all actives have a fitted effect of over 55% in size; also: potency is read from the fitted curve at half-maximal effect
In short: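 Nucleotide exchange uses 100 nM EPAC1, 250 nM RAP1B-BODIPY-GDP and 50 uM GDP, with compounds in a concentration-titration series. After 5 min at room temperature, fluorescence (480 nm ex/540 nm em) is read every 5 min for 30 min. Data are normalized to control ATA and DMSO.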

Sequence of Rap guanine nucleotide exchange factor 3 (Homo sapiens) (O95398 whole entry, looked up): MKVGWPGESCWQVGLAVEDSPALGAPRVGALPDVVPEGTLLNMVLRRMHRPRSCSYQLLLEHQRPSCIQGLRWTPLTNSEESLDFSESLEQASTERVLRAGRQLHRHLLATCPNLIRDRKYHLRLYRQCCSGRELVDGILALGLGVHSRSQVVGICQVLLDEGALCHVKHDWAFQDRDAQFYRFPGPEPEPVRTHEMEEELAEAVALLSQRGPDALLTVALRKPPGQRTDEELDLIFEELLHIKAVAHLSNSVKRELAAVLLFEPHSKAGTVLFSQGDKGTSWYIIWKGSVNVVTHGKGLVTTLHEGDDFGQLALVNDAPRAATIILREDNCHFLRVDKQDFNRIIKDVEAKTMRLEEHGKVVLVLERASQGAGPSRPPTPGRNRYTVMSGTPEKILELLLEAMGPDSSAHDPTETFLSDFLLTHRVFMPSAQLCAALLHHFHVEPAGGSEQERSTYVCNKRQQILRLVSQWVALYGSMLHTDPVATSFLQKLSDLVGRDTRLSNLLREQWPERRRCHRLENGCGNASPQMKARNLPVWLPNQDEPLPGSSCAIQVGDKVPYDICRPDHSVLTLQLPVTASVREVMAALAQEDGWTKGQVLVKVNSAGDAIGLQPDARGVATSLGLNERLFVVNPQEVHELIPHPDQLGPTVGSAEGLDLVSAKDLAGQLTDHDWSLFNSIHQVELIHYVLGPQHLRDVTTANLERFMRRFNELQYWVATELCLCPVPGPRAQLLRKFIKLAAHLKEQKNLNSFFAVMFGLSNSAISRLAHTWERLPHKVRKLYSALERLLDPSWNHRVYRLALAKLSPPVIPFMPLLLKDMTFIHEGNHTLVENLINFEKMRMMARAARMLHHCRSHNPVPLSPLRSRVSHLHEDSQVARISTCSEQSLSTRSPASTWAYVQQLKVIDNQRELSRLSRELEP

For `Nc1ccc2nonc2c1[N+](=O)[O-]`, which Potency is on record?
The Potency was “inactive”.

For `O=[N+]([O-])c1ccc(N2CCOCC2)c2c1no[n+]2[O-]`, which Potency is on record?
The Potency was 47.8 µM (active).

With `Cn1cc(/C=C2\C(=O)NC(=O)N(c3ccccc3)C2=O)c2ccccc21` as the compound, how does the Potency read?
The Potency was “inactive”.

With `CC(C)=CCCC1(C)C=Cc2c(O)c3c(c(CC=C(C)C)c2O1)OC12C(=CC4CC1C(C)(C)OC2(C/C=C(/C)C(=O)O)C4=O)C3=O` (stereo unspecified) as the compound, how does the Potency read?
Its Potency is 19.8 µM (active).

With `O=c1[nH]c(=S)n(-c2ccccc2F)c(O)c1C=Nc1ccc(N2CCOCC2)cc1` as the compound, how does the Potency read?
The Potency was “inactive”.

For `Cc1cccc(-n2c(O)c(/C=C/C=Nc3ccccc3)c(=O)[nH]c2=O)c1`, which Potency is on record?
The Potency was “inactive”.

For `O=C1CN=C(c2ccccc2)c2cc(Cl)ccc2N1Cc1ccc(Cl)cc1`, which Potency is on record?
Its Potency is “inactive”.

With `COc1ccccc1-n1c(-c2cccs2)nc2ccccc2c1=O` as the compound, how does the Potency read?
The Potency was “inactive”.

Which Potency does the source give for `CCN(CC)c1ccc(N=Cc2c(O)n(CCc3ccc(OC)c(OC)c3)c(=O)[nH]c2=O)cc1` here?
The Potency was “inactive”.

For `O=[N+]([O-])c1ccc(N2CCCCCC2)c2nonc12`, which Potency is on record?
The Potency was “inactive”.

Which Potency does the source give for `Cc1ccc(N)c(C(=O)c2ccc(Br)cc2)c1` here?
Its Potency is “inactive”.

Which Potency does the source give for `CCCCOC(=O)c1ccccc1C(=O)OCCCC` here?
The Potency was “inactive”.

Which Potency does the source give for `COC1C(OC(=O)c2ccc(C)[nH]2)C(O)C(Oc2ccc3c(O)c(NC(=O)c4ccc(O)c(CC=C(C)C)c4)c(=O)oc3c2Cl)OC1(C)C` (stereo unspecified) here?
Its Potency is 30.1 µM (active).

With `O=c1[nH]c(=O)n(-c2cccc(F)c2)c(O)c1/C=C1\C=Nc2ccccc21` as the compound, how does the Potency read?
The Potency was “inactive”.

For `CCOC(=O)c1cc(CC)sc1/N=C/C1C(=O)NC(=S)NC1=O`, which Potency is on record?
Its Potency is “inactive”.

Which Potency does the source give for `Cc1cccc(CN2C(=O)CN=C(c3ccccc3)c3ccccc32)c1` here?
Its Potency is “inactive”.

With `COc1cccc(N2C(=O)NC(=O)/C(=C\c3cn(C)c4ccccc34)C2=O)c1` as the compound, how does the Potency read?
Its Potency is “inactive”.

With `COC1C(C)OC(OC2CC(C)(O)Cc3cc4c(c(O)c32)C(=O)c2c(O)cc3c(c2C4=O)OC2OC3(C)C(O)C(N(C)C)C2O)C(OC)C1(C)OC` (stereo unspecified) as the compound, how does the Potency read?
Its Potency is “inactive”.

With `Cc1ccccc1OCC(=O)N1CCN(CCc2ccccn2)CC1` as the compound, how does the Potency read?
The Potency was “inactive”.

For `CC(C)CCn1c(=O)c(C(=O)Nc2ccccc2S(N)(=O)=O)c(O)c2ccccc21`, which Potency is on record?
Its Potency is 75.7 µM (active).

Which Potency does the source give for `CN1/C(=C\C=C2C(=O)NC(=S)NC2=O)C(C)(C)c2ccccc21` here?
Its Potency is “inactive”.

With `Nc1ccc2ccc3cccc[n+]3c2c1` as the compound, how does the Potency read?
The Potency was “inactive”.

For `CC(C)N1C(=O)/C(=C/C=C/c2ccco2)C(=O)N(Cc2ccco2)C1=O`, which Potency is on record?
Its Potency is “inactive”.

Which Potency does the source give for `O=c1[nH]c(=S)n(-c2ccc(Cl)cc2)c(O)c1C=Nc1ccc(N2CCOCC2)cc1` here?
The Potency was “inactive”.

Which Potency does the source give for `CCCCCC1C(=O)O[C@H](C)[C@@H](NC(=O)c2cccc(NC=O)c2O)C(=O)OC(C)C1OC(=O)CC(C)C` (stereo partly specified) here?
Its Potency is “inactive”.

target: Rap guanine nucleotide exchange factor 3 (Homo sapiens) (UniProt O95398); assay: Confirmatory qHTS for agonist of cAMP-regulated guanine nucleotide exchange factor 3 (EPAC1) (AID 1645881); conditions: EPAC1 Rap1B BODIPY-GDP exchange fluorescence; series mostly up to 154 µM;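 also: EPAC1 catalysed release of BODIPY-GDP from Rap1B seen as fluorescence loss; nearly all actives have a fitted effect of over 75% in size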

Which Potency does the source give for `O=[N+]([O-])c1ccc(N2CCOCC2)c2c1no[n+]2[O-]` here?
Its Potency is “inactive”.

For `Cn1cccc1/C=C1\C(=O)NC(=O)N(Cc2ccccc2)C1=O`, which Potency is on record?
The Potency was “inactive”.

For `CC(C)=CCCC1(C)C=Cc2c(O)c3c(c(CC=C(C)C)c2O1)OC12C(=CC4CC1C(C)(C)OC2(C/C=C(/C)C(=O)O)C4=O)C3=O` (stereo unspecified), which Potency is on record?
The Potency was “inactive”.

For `Cc1cc(/C=C2\C(=O)NC(=O)N(Cc3ccccc3Cl)C2=O)c(C)n1-c1ccc(C(=O)O)cc1`, which Potency is on record?
Its Potency is “inactive”.

With `CC(c1ccccc1)(c1ccccc1)c1ccncc1` as the compound, how does the Potency read?
The Potency was “inactive”.

For `COc1ccccc1-n1c(-c2cccs2)nc2ccccc2c1=O`, which Potency is on record?
The Potency was “inactive”.

For `O=C1NC(=O)N(Cc2ccccc2)C(=O)/C1=C\C=C\c1ccco1`, which Potency is on record?
The Potency was “inactive”.

Which Potency does the source give for `Cc1ccc(N)c(C(=O)c2ccc(Br)cc2)c1` here?
The Potency was “inactive”.

Which Potency does the source give for `CCCCOC(=O)c1ccccc1C(=O)OCCCC` here?
Its Potency is “inactive”.

For `COC1C(OC(=O)c2ccc(C)[nH]2)C(O)C(Oc2ccc3c(O)c(NC(=O)c4ccc(O)c(CC=C(C)C)c4)c(=O)oc3c2Cl)OC1(C)C` (stereo unspecified), which Potency is on record?
The Potency was “inactive”.

With `CCCNC1=C(C)C(=O)C2=C(C1=O)C(COC(N)=O)[C@]1(OC)C3NC3CN21` (stereo partly specified) as the compound, how does the Potency read?
Its Potency is “inactive”.

For `O=C1NC(=O)N(Cc2ccco2)C(=O)/C1=C\c1cccn1CCOc1ccc(Cl)cc1`, which Potency is on record?
The Potency was “inactive”.

Which Potency does the source give for `COc1cccc(C(c2nnnn2C2CCCCC2)N2CCC3(CC2)C(=O)NCN3c2ccccc2)c1OC` (stereo unspecified) here?
The Potency was “inactive”.

With `Cc1cc2ccccn2c1C(C[N+](=O)[O-])c1c(F)cccc1Cl` (stereo unspecified) as the compound, how does the Potency read?
The Potency was “inactive”.

For `Cc1cccc(-c2nc(CN3C(=O)CN=C(c4ccccc4)c4ccccc43)c(C)o2)c1`, which Potency is on record?
The Potency was “inactive”.

With `CC(C)CCn1c(=O)c(C(=O)Nc2ccccc2S(N)(=O)=O)c(O)c2ccccc21` as the compound, how does the Potency read?
Its Potency is “inactive”.

For `COc1ccc(CN2C(=O)NC(=O)/C(=C\c3ccco3)C2=O)cc1`, which Potency is on record?
Its Potency is “inactive”.

With `COCCNC(=O)Cn1cc(/C=C2\C(=O)NC(=O)N(c3ccccc3F)C2=O)c2ccccc21` as the compound, how does the Potency read?
Its Potency is “inactive”.

With `Nc1cc(Cl)c2nonc2c1[N+](=O)[O-]` as the compound, how does the Potency read?
Its Potency is “inactive”.

For `Cc1ccc(-n2c(O)c(C=NCc3ccco3)c(=O)[nH]c2=S)cc1C`, which Potency is on record?
Its Potency is “inactive”.

For `CCOC(=O)[C@]12Cc3cc(Cl)ccc3[C@H]1N(C(C)C)C(=O)c1ccccc12`, which Potency is on record?
The Potency was “inactive”.

Which Potency does the source give for `CCCCCC1C(=O)O[C@H](C)[C@@H](NC(=O)c2cccc(NC=O)c2O)C(=O)OC(C)C1OC(=O)CC(C)C` (stereo partly specified) here?
The Potency was “inactive”.
